The values that follow come from PubChem BioAssay (NCATS).

Assay [1] deals with Aldehyde dehydrogenase, mitochondrial (Homo sapiens) (UniProt P05091). In words: qHTS for Inhibitors of the Aldehyde Dehydrogenase Family (ALDH2) Primary screen (AID 2061308). Also: nearly all actives have a fitted effect of over 55% in size.
Assay [2] deals with Retinaldehyde dehydrogenase 3 (Homo sapiens) (UniProt P47895). The assay can be described thus: qHTS for Inhibitors of the Aldehyde Dehydrogenase Family (ALDH1A3) Primary screen (AID 2061315).

Records with an inconclusive call do not appear. A call without a number means that no potency is given here. Activity calls are given as the source filed them. Calls follow the shape of the dose curve; as a rule, active = well fitted curve in the direction sought with a large enough effect; inconclusive = small, poorly fitted or top-dose-only effect, or another doubt; inactive = no such curve, though single readings can be large; an effect the other way counts as inactive or inconclusive.

On to `Cc1cc(C)nc(NC(=S)N2CCN(c3ncnc4ccccc34)CC2)c1`, for which the Potency result in assay [1] and in assay [2] was “inactive” in each case.
As to `COc1cccc(CNc2ccc(S(=O)(=O)Nc3cc(C)on3)cc2)c1O`, the Potency result in assay [1] and in assay [2] was “inactive” throughout.
On to `O=C(Nc1ccccc1)Nc1nnc(-c2ccncc2)s1`, for which the Potency entry in assay [1] and in assay [2] was “inactive” throughout.
Turning to `CCCN(C)c1ncnc2ccc(-c3ccc4c(c3)OCO4)cc12`, the Potency result in assay [1] and in assay [2] was “inactive” in each case.
As for `COc1ccccc1OCCN1CC(COc2cccc3[nH]c4ccccc4c23)OCC1=O` (stereo not given), the Potency result in assay [1] and in assay [2] was “inactive” each time.
With `CC1(C)CC[C@]2(C(=O)O)CC[C@]3(C)C(=CCC4[C@@]5(C)C[C@@H](O)[C@H](O)C(C)(C)C5CC[C@]43C)C2C1` (stereo not given in full), the Potency entry in assay [1] and in assay [2] was “inactive” throughout.
For `Cn1nnnc1Sc1ncnc2scc(-c3cccc([N+](=O)[O-])c3)c12`, the Potency result in assay [1] and in assay [2] was “inactive” throughout.
As to `CN(C)[C@@H]1CCN(c2cccc(Nc3nn4c(=O)c5ccccc5nc4s3)c2)C1`, the Potency entry in assay [1] and in assay [2] was “inactive” each time.
Turning to `O=S(=O)(c1ccc2c(c1)OCCO2)C1CCC(O)CC1` (stereo not given), the Potency entry in assay [1] and in assay [2] was “inactive” each time.
Regarding `Cc1c(P(=S)(c2ccccc2)c2ccccc2)[n+]2ccccc2n1CCCCCc1ccccc1`, the Potency result in assay [1] and in assay [2] was “inactive” in each case.
`COc1cccc(Cn2ncc3c4sc(SC)cc4n(C)c3c2=O)c1`: the Potency result in assay [1] and in assay [2] was “inactive” each time.
For the molecule `O=C(OCC#CCSc1nnc(-c2cccc3ccccc23)o1)c1ccc(OC(F)F)cc1`, the Potency result in assay [1] and in assay [2] was “inactive” each time.
Regarding `Cc1ccc(S(=O)(=O)Nc2ccccc2C(=O)Nc2nc(-c3ccccc3)cs2)cc1`, the Potency result in assay [1] and in assay [2] was “inactive” in each case.
`Cc1cccc(CNc2ccnc(-c3cccc(C(F)(F)F)c3)n2)c1`: the Potency result in assay [1] and in assay [2] was “inactive” in each case.
`Oc1cc(-c2ccncc2)cc2cccnc12`: the Potency result in assay [1] and in assay [2] was “inactive” each time.
`O=C1Nc2cccc(Cl)c2/C1=C\c1cc(Cl)c(O)c(Cl)c1`: the Potency entry in assay [1] and in assay [2] was “inactive” each time.
As to `O=C1CCCC2=C1C(c1[nH]ncc1Cl)NC(=NCc1cccs1)N2` (stereo not given), the Potency entry in assay [1] and in assay [2] was “inactive” throughout.
`C=C1C[C@]23C[C@H]1CC[C@H]2C1=C[C@H]2OC(=O)[C@@](C)([C@H]1[C@@H]3C(=O)O)[C@H]2O`: the Potency entry in assay [1] and in assay [2] was “inactive” throughout.
On to `Cn1cc2ccc(-c3ccc4ncnc(NCc5cccs5)c4c3)cc2n1`, for which the Potency entry in assay [1] and in assay [2] was “inactive” each time.
Regarding `CC(=O)c1ccc(N2CCN(S(=O)(=O)c3ccc4c(c3)C(=O)OC4)CC2)cc1`, the Potency entry in assay [1] and in assay [2] was “inactive” each time.
Regarding `N#Cc1nc(Nc2cc(F)cc(Cl)c2)nc(NC2CCCC2)n1`, the Potency entry in assay [1] and in assay [2] was “inactive” each time.
As to `Cc1occc1CNc1ncnc2ccc(-c3ccc4c(c3)OCO4)cc12`, the Potency entry in assay [1] and in assay [2] was “inactive” each time.
In the case of `NC(=O)C1CCN(c2nc(-c3ccccc3F)cs2)CC1`, the Potency result in assay [1] and in assay [2] was “inactive” each time.
For `O=C(OCC#CCSc1nnc(-c2cccc3ccccc23)o1)c1csc2ccccc12`, the Potency entry in assay [1] and in assay [2] was “inactive” each time.
With `Fc1ccc(-c2nnc(CCCCSc3nnc(-c4cccc5ccccc45)o3)o2)cc1`, the Potency result in assay [1] and in assay [2] was “inactive” each time.
With `CCCCN(C)C(=O)Cn1nc(-c2ccc(C(C)(C)C)cc2)ccc1=O`, the Potency result in assay [1] and in assay [2] was “inactive” in each case.
In the case of `S=c1[nH]c2ccccc2n1CCc1ccccc1`, the Potency result in assay [1] and in assay [2] was “inactive” in each case.
For the molecule `COc1ccc(Nc2nn3c(=O)c4ccccc4nc3s2)cc1`, the Potency entry in assay [1] and in assay [2] was “inactive” each time.
`O=S(=O)(Nc1ccccc1)c1ccc(O)c2ncccc12`: the Potency result in assay [1] and in assay [2] was “inactive” throughout.
Take `CCOC(=O)c1ccc(-c2ccc3ncnc(NCCc4cnc[nH]4)c3c2)o1`: the Potency entry in assay [1] and in assay [2] was “inactive” each time.
For `O=C1CCc2cc(S(=O)(=O)Nc3ccccc3Cl)ccc2N1`, the Potency entry in assay [1] and in assay [2] was “inactive” in each case.
Turning to `Cc1ccc(-c2ccc(=O)n(CC(=O)N(C)[C@H](C)c3ccccc3)n2)cc1`, the Potency result in assay [1] and in assay [2] was “inactive” throughout.
For `O=C1CCc2cc(S(=O)(=O)Nc3ccc(F)cc3)ccc2N1`, the Potency entry in assay [1] and in assay [2] was “inactive” in each case.
Regarding `CCOc1ccc(CCNC(=O)c2cc3sccc3n2CCc2ccccc2)cc1OCC`, the Potency entry in assay [1] and in assay [2] was “inactive” throughout.
`Fc1ccc(-c2c(P(=S)(c3ccccc3)c3ccccc3)n3ccccc3[n+]2C/C=C/c2ccccc2)cc1`: the Potency result in assay [1] and in assay [2] was “inactive” each time.
For `N#Cc1nc(Nc2cccc3ccccc23)nc(NC2CCCC2)n1`, the Potency entry in assay [1] and in assay [2] was “inactive” each time.
As for `Fc1ccccc1-c1ccc(Nc2nc(-c3ccncc3)nc3ccccc23)cc1F`, the Potency entry in assay [1] and in assay [2] was “inactive” in each case.
Consider `COc1ccccc1OC1=NS(=O)(=O)c2ccccc21`, for which the Potency result in assay [1] and in assay [2] was “inactive” in each case.
Turning to `O=C(Nc1ccccn1)c1sc2ccccc2c1Cl`, the Potency result in assay [1] and in assay [2] was “inactive” in each case.
As to `CC(C)O[C@@H]1O[C@H](CO)[C@@H](O)[C@H](O)[C@H]1O`, the Potency entry in assay [1] and in assay [2] was “inactive” each time.
Regarding `CNc1nnc(-c2cccc3ccccc23)o1`, the Potency result in assay [1] and in assay [2] was “inactive” throughout.
Take `COC1=CC(=O)C[C@@H](C)[C@@]12Oc1c(Cl)c(OC)cc(OC)c1C2=O`: the Potency entry in assay [1] and in assay [2] was “inactive” each time.
As for `N[C@@H](Cc1ccc(O[S+](=O)([O-])c2cccc3cccnc23)cc1)C(=O)N1CCN(c2ccccc2)CC1`, the Potency entry in assay [1] and in assay [2] was “inactive” each time.
Turning to `O=C(O)c1ccc(S(=O)(=O)N[C@H](Cc2c[nH]c3ccccc23)C(=O)O)cc1`, the Potency entry in assay [1] and in assay [2] was “inactive” each time.
In the case of `Cc1ccc(-c2ccnn(CC(=O)N(C)C(C)c3ccco3)c2=O)cc1` (stereo not given), the Potency entry in assay [1] and in assay [2] was “inactive” throughout.
